PLK1 PBD inh – qHTS for Inhibitors of PLK1-PDB (polo-like kinase 1 - polo-box domain): Primary Screen; Serine/threonine-protein kinase PLK1 (Homo sapiens), P53350; Plk1 PBD binding of FITC phosphopeptide, fluorescence polarization; Potency, µM, inactives show max response, negative = inhibition, actives largely listed as inhibitors; 360,000 compounds, 2.8% hits; AID 720504, 2013; also: series mostly up to about 57 µM; nearly all actives have a fitted effect of over 65% in size
KAT2A inh – qHTS Assay for Inhibitors of GCN5L2; Histone acetyltransferase KAT2A (Homo sapiens), Q92830; 390,000 compounds, 0.21% hits; GCN5L2 HAT assay, ThioGlo1 CoA-SH fluorescence; Potency, µM (doses to about 58.9 µM), without a hit: at the top dose activity change, negative = inhibition, most hits filed as inhibitors
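ThioGlo1-coupled HAT assay: 20nM GCN5L2, 70uM acetyl-CoA, 75uM H3(1-25) peptide, pH 7.5. Fluorescence read at 340/540nm at start and after 20 min at room temperature.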
VDR inhibitor – Inhibitors of the vitamin D receptor (VDR): qHTS | AID 504847, 2011 | Potency, µM, for the others: max response, negative = inhibition, usual class: inhibitors | 400,000 compounds, 0.93% hits | VDR-SRC2-3 peptide fluorescence polarization, 2 h
Target sequence (P11473 whole entry, looked up): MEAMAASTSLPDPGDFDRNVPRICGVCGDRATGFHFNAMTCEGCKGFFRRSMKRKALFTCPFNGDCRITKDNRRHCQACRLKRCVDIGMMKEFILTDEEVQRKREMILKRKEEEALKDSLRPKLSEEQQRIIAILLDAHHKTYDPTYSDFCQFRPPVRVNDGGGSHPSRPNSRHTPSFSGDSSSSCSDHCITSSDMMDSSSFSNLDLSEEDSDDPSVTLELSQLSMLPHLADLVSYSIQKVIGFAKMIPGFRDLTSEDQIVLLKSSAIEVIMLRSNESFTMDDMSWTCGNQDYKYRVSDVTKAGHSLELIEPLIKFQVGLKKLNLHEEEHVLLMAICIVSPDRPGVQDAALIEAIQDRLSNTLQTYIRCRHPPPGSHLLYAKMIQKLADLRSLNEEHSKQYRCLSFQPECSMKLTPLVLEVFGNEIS
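Compounds are added to VDR with labelled SRC2-3 coactivator peptide and held 2 h at room temperature. Inhibition of the VDR–peptide interaction is then read as a change in fluorescence polarization.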
DT40 TDP1 no CPT – qHTS for Inhibitors of human tyrosyl-DNA phosphodiesterase 1 (TDP1): qHTS in cells in absence of CPT | DT40 Tdp1-/- hTDP1 cells, no CPT, ATP luminescence, 48 h | Potency, µM (doses to about 46.2 µM), for inactives: top-dose activity change, negative = growth inhibition, hits mostly inhibitors | 420,000 compounds, 15% hits; also: nearly all actives have a fitted effect of over 55% in size
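No-CPT arm: Tdp1-/-;hTDP1 DT40 cells (400/well) plus compounds, incubated ≥48 hr at 37 °C. Readout CellTiter-Glo luminescence.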
TDP1 block – qHTS Assay for Inhibitors of Tyrosyl-DNA Phosphodiesterase (TDP1); 350,000 compounds, 0.28% hits; Potency, µM (highest dose often 130 µM), for inactives: at the top dose activity change, negative = inhibition, most hits filed as inhibitors; AID 485290, 2010; recombinant TDP1, AlphaScreen DNA substrate cleavage; also: nearly all actives have a fitted effect of over 40% in size
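Here, a 5' biotin and 3' phosphotyrosine-FITC DNA oligonucleotide reports Tdp1 activity: intact substrate bridges AlphaScreen beads, while cleavage leaves a 3' phosphate and drops signal. All incubations at room temperature.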
TDP1 cell CPT – qHTS for Inhibitors of human tyrosyl-DNA phosphodiesterase 1 (TDP1): qHTS in cells in presence of CPT; chicken DT40 Tdp1-/-;hTDP1 cells + 20 nM CPT, ATP luminescence, 48 h; Potency, µM (doses to about 46.2 µM), for the others: at the top dose activity change, negative = growth inhibition, hits mostly inhibitors; 420,000 compounds, 12% hits; AID 686979, 2013; also: nearly all actives have a fitted effect of over 55% in size
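Chicken DT40 Tdp1-/- cells complemented with human TDP1, 400 cells/well, exposed to compounds plus 20 nM camptothecin for at least 48 h at 37 C; viability read as ATP content by CellTiter-Glo luminescence.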
The depositor's hits bear a star; ? = inconclusive; . = no result given; [ ] = another dose, or the depositor's remark. The list is not random: actives were taken first. Their share in the collection is about 18%. Calls follow the shape of the dose curve; as a rule, active = well fitted curve in the direction sought with a large enough effect; inconclusive = small, poorly fitted or top-dose-only effect, or another doubt; inactive = no such curve, though single readings can be large; an effect the other way counts as inactive or inconclusive. % is scaled to controls: 0 for no effect and ±100 for the full control effect; potency is read from the fitted curve at half-maximal effect.

SMILES	PLK1 PBD inh	KAT2A inh	VDR inhibitor	DT40 TDP1 no CPT	TDP1 block	TDP1 cell CPT
Nc1c(-c2ccccc2)cc[nH]c1=O	.	.	.	.	5%	.
O=C(NCCCCNC(=O)c1ccc(F)cc1)c1ccc(F)cc1	1%	-1%	4%	-6%	.	-17%
CCCCn1nnnc1C(c1ccccc1OC(F)(F)F)N1CCN(C/C=C/c2ccccc2)CC1 (stereo not given)	6%	.	.	?	.	?
Cc1cc(C(=O)NCc2nnc3n2CCN(Cc2ccc4c(c2)Cc2ccccc2-4)CC3)c(C)o1	.	.	.	16µM*	.	?
COc1ccc(CSc2ccc(S(=O)(=O)N3CCCCC3)cn2)cc1F	-5%	0%	-6%	-1%	-2%	-12%
CCC(=O)N1CCc2cc(S(=O)(=O)NC(C(=O)NCc3ccc(OC)cc3)C(C)C)ccc21 (stereo not given)	.	1%	-6%	-4%	0%	-17%
COc1cc(/C=C/C(=O)c2ccccc2O)cc(OC)c1OC	?	-7%	32µM*	?	7%	-30%
COc1cc2c(NC3CCN(C)CC3)nc(N3CCCN(C)CC3)nc2cc1OCCCC(C)C	.	.	.	1.1µM*	.	1.1µM*
CCCn1cc(S(=O)(=O)c2cc(C)ccc2C)c(=O)c2cc(F)c(N3CCN(CC)CC3)cc21	.	-2%	-9%	-44%	-7%	?
CCC(=O)NC(=S)Nc1ccc(NC(=O)COc2ccc(Cl)cc2Cl)cc1	-19%	-13%	-1%	8.2µM*	3%	16µM*
CCOc1ccc(NC(=O)COc2ccc(S(=O)(=O)NC3CCCCC3)cc2)cc1	.	-6%	-9%	?	7%	?
CN(C)C(=S)Oc1ccccc1C1(C)OCCO1	-1%	.	.	2%	.	9%
CC(=O)N1CC(=O)N=C1SCC(=O)Nc1nc(-c2ccccc2)c(-c2ccccc2)s1	-9%	-14%	-14%	13µM*	5%	18µM*
O=C(COc1ccc(-c2ccccc2)cc1)N1CCN(S(=O)(=O)Cc2ccccc2)CC1	-5%	-7%	-17%	15µM*	2%	23µM*
Cn1cc(SCC(=O)NCc2ccc(F)cc2)c2ccccc21	?	-9%	-8%	1%	5%	10%
CCc1ccc(NCc2cc3ccc(OC)cc3n(CC(=O)Nc3ccc(F)cc3F)c2=O)cc1	.	-4%	-1%	.	3%	.
Nc1c(C(=O)NCC2CCCO2)sc2nc3c(c(-c4ccco4)c12)CC/C3=C\c1ccco1 (stereo not given)	?	?	?	26µM*	?	?
Cc1oc(-c2ccccc2NC(=O)C2CCCO2)nc1CNC(=O)c1cc(Cl)ccc1F (stereo not given)	.	.	.	-11%	.	10%[9.04 µM]
O=[N+]([O-])c1ccc(-[n+]2ccc3ccccc3c2)c([N+](=O)[O-])c1	24µM*	-9%	79µM*	1.3µM*	3%	1µM*
CCN(C[C@H]1N[C@@](CC)(C(=O)OC)[C@H]2C(=O)N(C)C(=O)[C@@H]12)S(=O)(=O)c1ccc(C)cc1	-6%	-4%	-13%	-15%	1%	-9%
O=C(NCc1ccco1)C(=O)N1CCCC1	-6%	12%	-11%	34%	6%	0%
Cc1ccc(S(=O)(=O)N2CCOCC2)cc1NC(=O)COc1ccc(C(=O)c2ccccc2)cc1	-8%	-3%	89µM*	?	2%	?

Bioassay records: PubChem, National Center for Advancing Translational Sciences (NCATS)
